Screens (PubChem BioAssay)
In the library only some 20% were active in any assay of this set; here they are far more common.
Pf growth 48h: inhibits P. falciparum growth in the first generation, 48 h. 310,000 compounds, 5.9% hits. Potency, µM (series often up to 28.7 µM), most hits filed as inhibitors. P. falciparum luciferase growth in erythrocytes, 48 h
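Compounds are pin-transferred into medium, infected erythrocytes (2% hematocrit, 0.1% parasitemia final) are added, and plates sit one parasite generation at 37 C in 5% CO2. Detection reagent is then added and luminescence measured.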
Shiga toxin inh: blocks Shiga toxin action in Vero cells; 290,000 compounds, 9.2% hits; inhibition, % at 38.7 µM; Vero cells, Shiga toxin protein synthesis inhibition reporter; in the data active = inhibition mostly above about 28%, no sharp cut-off; inactive = mostly below about 43%
HCMV inh: blocks human cytomegalovirus replication | HFF cells, HCMV-luciferase reporter, 72 h; active compounds read low | activity change, negative = inhibition, % at 57.5 µM | 410,000 compounds, 4.5% hits | AID 1259415; in the data active = activity change below about -60%; inconclusive = no clear call, values can overlap the other calls; inactive = above about -39%
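Two compound doses tested in HFFs infected with HCMV-luciferase, MOI 1 PFU/cell, 72 h at 37C. Lysate luminescence read with OneGlo; data normalized against buffer-only and 10uM Salinomycin inhibitor controls.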
Pf growth 96h: P. falciparum growth inhibition at 96 hour, primary screen for plastid delayed-death inhibitors. Potency, µM (series often up to 28.7 µM), usual class: inhibitors. P. falciparum luciferase reporter growth, 96 h. 320,000 compounds, 6.9% hits
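96 h incubation, 37 C, 5% CO2, of luciferase-reporter P. falciparum-infected RBCs (2% hematocrit, 0.05% parasitemia final) with test compounds; endpoint luminescence.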
Cycloheximide cs: affects cycloheximide protein synthesis inhibition readout, counter-screen; AID 2314; max response, %; cell reporter, cycloheximide protein synthesis inhibition counterscreen; 300,000 compounds, 12% hits; in the data active = max response mostly above about 13%, no sharp cut-off; inactive = mostly below about 14%; also: read at 38.3 µM for the half of the compounds with a filed dose
Hits are given with their value; - = inactive; ? = inconclusive; . = no result shown; [ ] = remark or other dose. Unless noted, calls follow the shape of the dose curve; as a rule, active = well fitted inhibition curve with a large enough effect; inconclusive = small, poorly fitted or top-dose-only effect, or another doubt; inactive = no such curve, though single readings can be large or run the other way.

SMILES | Pf growth 48h | Shiga toxin inh | HCMV inh | Pf growth 96h | Cycloheximide cs
Cc1nc(-c2cccnc2)sc1C(=O)Nc1cccc(C(F)(F)F)c1 | ? | - | ? | 12µM | -
CC(=O)Nc1nc(-c2ccc3c(c2)CCO3)cs1 | - | 73.9 | -76.2 | - | 29.1
COc1ccc(OCc2nc(-c3ccc(-n4cccc4)cc3)no2)cc1 | . | . | - | . | .
CCOc1ccc(Br)cc1C1C(C(=O)OC)=C(C)NC2=C1C(=O)c1ccccc12 (stereo unspecified) | . | . | - | . | .
COc1ccc(CN2CCNC(=O)C2CC(=O)N(C)Cc2nccs2)cc1OC (stereo unspecified) | - | - | - | 9.28µM | -
Cc1nc(-c2ccccc2)sc1C(N)=O | - | - | - | - | -
CCOC(=O)c1c(C2CC2)csc1NC(C)=O | - | - | -65 | - | -
O=C(CC1S/C(=N/N=C/c2c[nH]c3ccccc23)NC1=O)Nc1ccccc1 (stereo unspecified) | - | - | - | - | -
CC(CC(=O)Nc1nccs1)c1ccccc1 (stereo unspecified) | ? | - | - | ? | -
CCCc1ccc(-c2cc(C(=O)N/N=C/c3ccc([N+](=O)[O-])o3)c3ccccc3n2)cc1 | . | - | ? | 1.65µM | 22.8
Cc1ccc2c(c1)=C(c1ccccc1)N(O)CC(=O)N=2 | - | - | - | - | -
O=C(CNS(=O)(=O)c1ccc(C(=O)N2CCCCC2)cc1)N1CCCCC1 | - | - | - | ? | -
CCCCCC(=O)Oc1cccc(N2C(=O)C3CCCCC3C2=O)c1 (stereo unspecified) | - | - | - | - | -
CC(Oc1ccc(NC(=O)c2ccco2)cc1)C(=O)N1c2ccccc2CC1C (stereo unspecified) | ? | - | - | 5.22µM | -
CSc1nnc(SCC(=O)N(C)c2c(N)n(Cc3ccccc3)c(=O)[nH]c2=O)s1 | - | . | - | - | .
Cc1ccccc1CNC(=O)c1ccc2c(c1)N(Cc1ccccc1)CCS2 | . | . | - | . | .
CC(/C=N/c1ccccn1)=N\c1ccccn1 | . | . | - | . | .
CC(C)OC(=O)/C(=C\c1ccc2c(c1)c1ccccc1n2C)NC(=O)c1ccccc1 | 4.15µM | 67.0 | - | - | 29.3
Cc1cc2c(cc1C)C(c1ccccc1OC(C)C)CC(=O)N2 (stereo unspecified) | ? | - | - | ? | -
c1cncc(Nc2nc(-c3cccs3)cs2)c1 | - | 102.9 | - | 2.94µM | 63.1
c1ccc(-c2csc(Nc3cccnc3)n2)nc1 | - | 44.0 | - | - | 35.3
CCCNC(=O)CCSc1nc(-c2ccc3c(c2)OCO3)cc(C(F)(F)F)n1 | . | . | - | . | .
Cc1cc(C)c2oc(-c3ccc(Cl)c(NC(=O)c4cccs4)c3)nc2c1 | . | . | - | . | .
CC(C(=O)Nc1cccc([N+](=O)[O-])c1)N1CCN(C/C=C/c2ccccc2)CC1 (stereo unspecified) | ? | - | - | 13.1µM | -
CC(C)CCNC(=O)Cn1c(=O)oc2cc(S(=O)(=O)N3CCc4ccccc43)ccc21 | . | - | ? | 11.7µM | -
SMILES | Pf growth 48h | Shiga toxin inh | HCMV inh | Pf growth 96h | Cycloheximide cs
CC(C)c1ccc(S(=O)(=O)/N=C2/C=C(Sc3ncn[nH]3)C(=O)c3ccccc32)cc1 | 1.31µM | 77.7 | . | ? | 35.8
Cc1ccccc1Cn1cc(S(=O)(=O)CC(=O)Nc2nccs2)c2ccccc21 | 11.7µM | - | -76.2 | - | -
O=C(Nc1ccc(SC(F)(F)F)cc1)c1ccccn1 | - | 113 | - | - | 30
O=C(NNc1nc2cc3c(cc2s1)OCCO3)c1ccccc1 | - | 145.9 | - | - | 36.1
Cc1ccc(OCc2nc(-c3ccccc3)no2)cc1 | - | 84.5 | - | - | 44.9
CCN1CCCC1CNC(=O)c1cc2c(-c3cccc(OC)c3)nn(C)c2s1 (stereo unspecified) | ? | - | - | 5.86µM | -
CCN(CC(=O)Nc1ccc(NC(C)=O)cc1)C(=O)c1cccc(N2C(=O)c3ccccc3C2=O)c1 | . | . | - | . | .
CC(=O)NS(=O)(=O)c1ccc(NC(=O)c2ccccn2)cc1 | - | - | - | - | -
O=C(CCCOc1ccc(Cl)cc1Cl)NCc1ccncc1 | - | - | - | - | -
O=C(N/N=C/c1ccc2c(c1)OCO2)c1cc(-c2ccccc2)nc2ccccc12 | ? | - | - | 12µM | -
CSc1ccc(CN(C)C(=O)c2cc3ccccc3o2)cc1 | - | 87 | - | - | 39
O=C(CSCc1ccc(Cl)cc1Cl)Nc1nccs1 | ? | - | - | ? | -
